This note sets out measurements from PubChem BioAssay AID1211 (NMMLSC, 2008).

This assay has as its target Estrogen receptor (Homo sapiens) (UniProt P03372). The assay is described as follows: displacement of fluorescent estrogen from ERalpha – cell-based, Cos7 ERalpha-GFP, flow cytometry, primary screen (AID 1211).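 Further: 0% = DMSO vehicle wells and 100% = no E2-Alexa633 signal left.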 The following applies: fluorescent ligand competition, stronger effect = higher value.

Molecules are shown by their SMILES. Activity calls are given as the source filed them. How the calls were made is not given here.

Sequence of Estrogen receptor (Homo sapiens) (P03372 whole entry, looked up): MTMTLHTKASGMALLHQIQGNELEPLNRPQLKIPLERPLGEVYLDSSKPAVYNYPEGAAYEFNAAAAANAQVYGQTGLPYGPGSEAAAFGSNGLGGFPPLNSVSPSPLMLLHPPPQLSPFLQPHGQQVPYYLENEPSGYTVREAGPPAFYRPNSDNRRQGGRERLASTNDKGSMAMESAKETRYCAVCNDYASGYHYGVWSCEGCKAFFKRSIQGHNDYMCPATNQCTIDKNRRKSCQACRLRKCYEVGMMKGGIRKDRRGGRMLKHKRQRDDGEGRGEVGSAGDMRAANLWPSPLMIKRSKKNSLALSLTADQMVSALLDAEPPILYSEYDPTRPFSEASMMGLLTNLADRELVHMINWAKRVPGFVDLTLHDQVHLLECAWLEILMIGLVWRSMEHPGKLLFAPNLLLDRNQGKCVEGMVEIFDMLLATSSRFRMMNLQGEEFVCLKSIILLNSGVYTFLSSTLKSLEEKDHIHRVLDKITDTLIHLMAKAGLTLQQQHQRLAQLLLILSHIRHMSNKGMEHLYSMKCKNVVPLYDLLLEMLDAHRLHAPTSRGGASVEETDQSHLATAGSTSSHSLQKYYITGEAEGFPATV

As to `O=C(CSc1nnc(Nc2ccccc2F)s1)NCc1ccco1`, the inhibition of ligand binding (at 10 µM) is 3% (inactive) and the inhibition of ligand binding (binding inhibition, at 0.1 µM) was 3%.
As for `Nc1ccc2nc(-c3cccnc3)[nH]c2c1`, the inhibition of ligand binding runs as follows: (at 10 µM) 44% (inactive); (binding inhibition, at 0.1 µM) 26%.
For `CN(C)CC(=O)N1c2ccccc2CCc2ccc(NC(=O)c3ccc(N)cc3)cc21`, the inhibition of ligand binding was 44% (inactive) (at 10 µM) and 41% (binding inhibition, at 0.1 µM).
In the same order, the values of `O=C(/C=C/c1ccc(O)cc1)c1ccc(O)cc1O` are 62% (inactive) and 18%.
In the same order, the values of `Cc1cccn2c(=O)c3cc(C(=O)O)n(C)c3nc12` are 33% (inactive) and 17%.
In the same order, the values of `Cc1ccc(N=Cc2ccc(O)cc2O)cc1F` are 29% (inactive) and 2%.
For the compound `COc1cc(/C=N/N2CCN(C3c4ccccc4-c4ccccc43)CC2)ccc1O`, the inhibition of ligand binding is, setting by setting: (at 10 µM) 36% (inactive); (binding inhibition, at 0.1 µM) 15%.
In the same order, the values of `COc1cccc2c1NC(C(=O)O)C1CC=CC21` (stereo unspecified) are 38% (inactive) and 9%.
In the case of `O=C(CSc1nnc(-c2ccc(OC(F)F)cc2)o1)NC(=O)NCc1ccco1`, the inhibition of ligand binding by setting is: (at 10 µM) 34% (inactive); (binding inhibition, at 0.1 µM) 26%.
In the same order, the values of `Cc1c(C(=O)OCc2ccccc2)[nH]c2c1C(=O)CC(c1ccco1)C2` (stereo unspecified) are 37% (inactive) and 24%.
In the same order, the values of `Cc1ccc(Nc2nnc(SCC(=O)NCc3ccco3)s2)cc1` are 10% (inactive) and 12%.
In the same order, the values of `Nc1c(Cl)cc(Cl)cc1C(=O)OCC(=O)NC1CC1` are 52% (inactive) and 13%.
`O=C1c2ccccc2NC(c2cccnc2)N1c1ccccc1F` (stereo unspecified): the inhibition of ligand binding is 14% (inactive) (at 10 µM) and 35% (binding inhibition, at 0.1 µM).
Consider `C[C@@H]1O[C@@H](Oc2c(-c3cc(O)c(O)c(O)c3)oc3cc(O)cc(O)c3c2=O)[C@H](O)[C@H](O)[C@H]1O`, for which the inhibition of ligand binding is, setting by setting: (at 10 µM) 52% (inactive); (binding inhibition, at 0.1 µM) 26%.
Take `COc1ccc(OC)c(/C=N/c2oc(-c3ccco3)c(-c3ccco3)c2C#N)c1`: the inhibition of ligand binding runs as follows: (at 10 µM) 25% (inactive); (binding inhibition, at 0.1 µM) 19%.
In the same order, the values of `O=C(OC1CCCCC1)c1ccc2c(c1)C1C=CCC1C(C(=O)O)N2` (stereo unspecified) are 42% (inactive) and 14%.
In the same order, the values of `CC1CCCN(c2nc3c(c(=O)[nH]c(=O)n3C)n2Cc2ccccc2Cl)C1` (stereo unspecified) are 33% (inactive) and 58%.
In the same order, the values of `COc1cccc([C@@H]2Oc3ccc(OC)cc3C(=O)[C@H]2O)c1` are 37% (inactive) and 43%.
`O=C(COC(=O)c1ccccc1)NCc1ccco1`: the inhibition of ligand binding reads like this: (at 10 µM) 29% (inactive); (binding inhibition, at 0.1 µM) 27%.
In the same order, the values of `COc1cc(C2Nc3c(F)cccc3C3C=CCC32)cc(Br)c1OC` (stereo unspecified) are 10% (inactive) and 20%.
In the same order, the values of `CN(CC(=O)NC(=O)NCc1ccco1)Cc1nc2ccccc2c(=O)[nH]1` are 17% (inactive) and 64%.
In the same order, the values of `COc1cc(OC)cc(C(=O)NC2CCN(C(=O)N3c4ccccc4Sc4ccccc43)CC2)c1` are 6% (inactive) and 22%.
For `O=C(Cc1cccs1)Nc1ccc(-c2nnn(CC(=O)N3CCOCC3)n2)cc1`, the inhibition of ligand binding (at 10 µM) is 15% (inactive) and the inhibition of ligand binding (binding inhibition, at 0.1 µM) stood at 55%.
In the same order, the values of `O=C(CSc1nc2c(cnn2-c2ccccc2)c(=O)[nH]1)c1ccc(Cl)cc1` are 18% (inactive) and 1%.
As for `Cn1c(SCc2cc(=O)n3cc(Br)ccc3n2)nnc1C1COc2ccccc2O1` (stereo unspecified), the inhibition of ligand binding (at 10 µM) is 19% (inactive) and the inhibition of ligand binding (binding inhibition, at 0.1 µM) is 27%.
With `COc1cc2c(cc1OC)C(Cc1ccc(O)cc1)NCC2` (stereo unspecified), the inhibition of ligand binding (at 10 µM) was 26% (inactive) and the inhibition of ligand binding (binding inhibition, at 0.1 µM) amounted to 32%.
For `CC(=O)OC1CC(C)(C)N(OC(=O)c2ccc(N)cc2)C(C)(C)C1`, the inhibition of ligand binding is, setting by setting: (at 10 µM) 6% (inactive); (binding inhibition, at 0.1 µM) 7%.
In the same order, the values of `COc1ccc2c(c1OC)C(=O)N1N=C(c3ccc(O)cc3)CC21` (stereo unspecified) are 0% (inactive) and 30%.
In the same order, the values of `CCOC(=O)CSc1nn(C)c(=S)s1` are 52% (inactive) and 38%.
In the same order, the values of `COc1ccc(C2CC(c3ccccc3)=NN2c2ccc(N)cc2)cc1` (stereo unspecified) are 19% (inactive) and 47%.
For the compound `Cc1cc(C)c(S(=O)(=O)/N=C2\C=CC(=O)C(Cl)=C2)c(C)c1`, the inhibition of ligand binding is, setting by setting: (at 10 µM) 20% (inactive); (binding inhibition, at 0.1 µM) 7%.
In the same order, the values of `c1coc(-c2nnc3sc(Cc4cccs4)nn23)c1` are 24% (inactive) and 14%.
In the same order, the values of `Cc1ccc(S(=O)(=O)Cc2ccc(C(=O)N3CCc4ccccc4C3)o2)cc1` are 54% (inactive) and 57%.
In the same order, the values of `CC(=O)c1cccc(NC(=O)Cc2cccs2)c1` are 3% (inactive) and 40%.
As for `CCn1c(SCC(=O)Nc2cccc(F)c2)nnc1-c1cc2cc(Br)ccc2o1`, the inhibition of ligand binding is 26% (inactive) (at 10 µM) and 35% (binding inhibition, at 0.1 µM).
In the same order, the values of `CC(Oc1ccc(Cl)cc1Cl)C(=O)Nc1ccc2oc(-c3ccncc3)nc2c1` (stereo unspecified) are 48% (inactive) and 40%.
Turning to `Nc1ccc2nc(CN3CCOCC3)[nH]c2c1`, the inhibition of ligand binding is 42% (inactive) (at 10 µM) and 41% (binding inhibition, at 0.1 µM).
In the same order, the values of `COc1ccc(NC(=O)c2ccco2)cc1N` are 2% (inactive) and 3%.
For the compound `Cc1nc2ccc(C(=O)O)cc2[nH]1`, the inhibition of ligand binding is 55% (inactive) (at 10 µM) and 52% (binding inhibition, at 0.1 µM).
In the same order, the values of `Cc1cc(N)ccc1N=Nc1c(C)n(C)n(-c2ccccc2)c1=O` are 44% (inactive) and 3%.
In the same order, the values of `Cc1nn(-c2ccccc2)c(Cl)c1/C=N/Nc1ccc(S(=O)(=O)Nc2ccccc2C(=O)O)cc1[N+](=O)[O-]` are 38% (inactive) and 12%.
In the same order, the values of `O=C(CSc1nc2ccccc2c(=O)[nH]1)c1ccc(O)c(O)c1` are 14% (inactive) and 5%.
For the compound `CN(C)c1ccc(N=Cc2ccco2)cc1`, the inhibition of ligand binding is, setting by setting: (at 10 µM) 37% (inactive); (binding inhibition, at 0.1 µM) 23%.
